{"source": "PubChem BioAssay AID493175", "about": "(National Center for Advancing Translational Sciences (NCATS), 2011)", "note": "Inconclusive results are not listed. Calls of active or inactive are those of the source. Calls come from the whole dose curve; as a rule, active = well fitted curve in the direction sought with a large enough effect; inconclusive = small, poorly fitted or top-dose-only effect, or another doubt; inactive = no such curve, though single readings can be large or run the other way.", "data": [{"biological_target": "Luciferin 4-monooxygenase (Photinus pyralis) (UniProt P08659)", "sequence (P08659 whole entry, looked up)": "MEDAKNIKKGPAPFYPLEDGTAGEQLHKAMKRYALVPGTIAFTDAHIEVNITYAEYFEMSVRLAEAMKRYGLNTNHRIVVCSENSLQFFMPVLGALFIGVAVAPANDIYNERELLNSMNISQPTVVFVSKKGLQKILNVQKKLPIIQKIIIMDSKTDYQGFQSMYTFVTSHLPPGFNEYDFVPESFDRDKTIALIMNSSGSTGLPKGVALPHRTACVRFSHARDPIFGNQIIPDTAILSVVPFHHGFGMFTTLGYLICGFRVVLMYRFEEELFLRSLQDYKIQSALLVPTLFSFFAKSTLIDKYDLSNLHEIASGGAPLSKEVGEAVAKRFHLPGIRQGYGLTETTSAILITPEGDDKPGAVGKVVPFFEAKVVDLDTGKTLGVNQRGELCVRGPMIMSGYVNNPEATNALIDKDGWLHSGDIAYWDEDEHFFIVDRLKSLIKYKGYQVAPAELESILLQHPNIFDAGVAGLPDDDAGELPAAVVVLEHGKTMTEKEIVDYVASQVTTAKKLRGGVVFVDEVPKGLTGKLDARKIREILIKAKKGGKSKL", "experiment": "miR-21 counterscreen using purified firefly luciferase", "details": "purified P. pyralis luciferase, luminescence; series mostly up to 57.5 µM; activity change, negative = inhibition: at the top concentration", "from_the_text": "MLPCN Grant: 1 R21 NS059478-01 Assay Provider: Qihong Huang, The Wistar Institute NCGC Assay Overview: MicroRNAs (miRNAs) are endogenously encoded small (~20-25 nucleotides), nonprotein-coding RNAs that are involved in post-transcriptional repression of target messenger RNAs (mRNAs) (Le and Hannon, 2004). Estimated to be involved in the regulation of 30% of all protein-coding mRNAs (Filipowicz et al., 2008), miRNAs play a significant role in many biological processes including cellular differentiation and tissue development (Ghildiyal and Zamore, 2009). […] Compounds active in the miR-21 FLuc assay were clustered using Leadscope and active chemical series were prioritized based on chemical properties, potential for medicinal chemistry optimization, and SAR. Within each chemical series, representative compounds were re-acquired to test for activity in a secondary assay based on the quality of their CRC, efficacy, and potency. This secondary assay to determine if compounds active in the miR-21 FLuc assay were just luciferase inhibitors. Compounds found active in both the miR-21 FLuc and purified FLuc assays are considered as false positives. Keywords: NIH Roadmap, MLPCN, MLSMR, qHTS, miR-21, firefly luciferase, FLuc, miRNA.\nNCGC Assay Protocol Summary: Reagents: 50mM Tris acetate, pH 7.5; 10mM Mg acetate; 10uM D-luciferin (Sigma #L9504); 10uM ATP; 0.01% Tween-20; 0.05% BSA; 10nM P. pyralis luciferase (Sigma #L9506) Control compounds used were two known firefly luciferase inhibitors (compounds (2) and (5) in Auld et al., 2010), and DMSO. Assay Summary: Three microliters containing firefly luciferase substrates in buffer (final concentrations: 50mM Tris acetate, pH 7.5, 10mM Mg acetate, 0.01% Tween-20, 0.05% BSA, 10uM D-luciferin, and 10uM ATP) are dispensed into each well of a Greiner white, solid-bottom 1536-well format plate using a flying reagent dispenser (FRD). These assay plates were then treated with 23nL of compound or DMSO using a Kalypsys pin tool, which allows for delivery of a 6-point interplate titration of each compound to the assay plate (quantitative HTS), with a final compound concentrations ranging from approximately 60 µM to 7pM. One microliter of firefly luciferase in […] Tris-acetate buffer was then delivered by FRD to each well for a final enzyme concentration of 10nM. Luciferase activity was then measured using a ViewLux CCD imager (PerkinElmer), with an average exposure time of 2-30 seconds (2X binning, medium/high gain).", "values": [{"compound": "Cc1ccc(Nc2ncnc(N)n2)cc1C", "activity change, negative = inhibition": "-17.6% (inactive)"}, {"compound": "Cc1ccc(CNc2nc3nc(C)c(Cl)c(C)n3n2)cc1", "activity change, negative = inhibition": "-5.45% (inactive)"}, {"compound": "O=S(=O)(c1ccc(F)cc1)n1ccc(-c2cnc(-c3ccccc3)s2)n1", "activity change, negative = inhibition": "-19.1% (inactive)"}, {"compound": "c1ccc(CSc2nnc3ccc(-c4cccs4)nn23)nc1", "activity change, negative = inhibition": "-15.9% (inactive)"}, {"compound": "CCc1nonc1NC(=O)c1oc2ccccc2c1C", "activity change, negative = inhibition": "-6.73% (inactive)"}, {"compound": "O=C(Nc1ccc(-c2nc3ccccc3[nH]2)cc1)c1ccc2c(c1)OCO2", "activity change, negative = inhibition": "-15.9% (inactive)"}, {"compound": "COc1ccc(-c2csc(NC(=O)COC(=O)c3ccc(Br)o3)n2)cc1", "activity change, negative = inhibition": "0.739% (inactive)"}, {"compound": "COc1ccc(NC(=O)c2ncn(-c3ccccc3)n2)cc1Cl", "activity change, negative = inhibition": "-14.2% (inactive)"}, {"compound": "CC(C)C(=O)Nc1nc2c(s1)CC(C(C)(C)C)CC2", "note": "(centres undefined)", "activity change, negative = inhibition": "-17.6% (inactive)"}, {"compound": "Fc1cccc(Cl)c1CSc1nnc2ccccn12", "activity change, negative = inhibition": "-17.8% (inactive)"}, {"compound": "N#Cc1cc2cc3c(cc2nc1SCC(=O)N1CCOCC1)OCO3", "activity change, negative = inhibition": "-12.6% (inactive)"}, {"compound": "Cc1c(-c2nc(-c3ccc(C(F)(F)F)cc3)no2)n(C)oc1=O", "activity change, negative = inhibition": "6.33% (inactive)"}, {"compound": "CCCCN1C(C(=O)c2ccccc2)=C(OC(C)=O)c2ccccc2S1(=O)=O", "activity change, negative = inhibition": "-17% (inactive)"}, {"compound": "Cc1ccc(C)c(Nc2nc3nonc3nc2Nc2cccc(C)c2C)c1", "activity change, negative = inhibition": "-10.5% (inactive)"}, {"compound": "Cc1cccc(-c2nsc(SCC(=O)Nc3ccc4c(c3)OCO4)n2)c1", "activity change, negative = inhibition": "-20.1% (inactive)"}, {"compound": "COc1ccc(CCNc2ncnc3c2cnn3-c2cc(Cl)ccc2C)cc1", "activity change, negative = inhibition": "1.58% (inactive)"}, {"compound": "Cc1ccc(-n2nnc(-c3nsc(NC(=O)c4ccccc4)n3)c2C)cc1", "activity change, negative = inhibition": "-7.45% (inactive)"}, {"compound": "COc1ccccc1NC(=O)c1sc2nc3c(cc2c1N)CN(Cc1ccccc1)CC3", "activity change, negative = inhibition": "-1.23% (inactive)"}, {"compound": "Cc1cc(C)cc(NC(=O)CSc2nnc(CNC(=O)c3ccco3)o2)c1", "activity change, negative = inhibition": "3.89% (inactive)"}, {"compound": "COc1ccccc1Nc1nn2c(=O)c3ccc(C(=O)NCc4cccs4)cc3nc2s1", "activity change, negative = inhibition": "-3.28% (inactive)"}, {"compound": "COc1cc(-c2nc3cnccn3c2Nc2ccc(C(C)C)cc2)ccc1O", "activity change, negative = inhibition": "-1.34% (inactive)"}, {"compound": "O=C(CSc1nnc(-c2ccc(Cl)cc2)o1)Nc1ccc(F)cc1", "activity change, negative = inhibition": "-3.58% (inactive)"}, {"compound": "COc1ccc(C(=O)Nc2nnc(C(C)C)s2)cc1OC", "activity change, negative = inhibition": "-16.5% (inactive)"}, {"compound": "Cc1ccc(-c2nc3cnccn3c2Nc2ccccc2)o1", "activity change, negative = inhibition": "-19.4% (inactive)"}, {"compound": "CCC(=O)n1nc(-c2cccnc2)nc1NCc1ccc(F)cc1", "activity change, negative = inhibition": "-1.65% (inactive)"}, {"compound": "COCC(=O)Nc1c(C(=O)Nc2ccc3c(c2)OCCO3)oc2ccccc12", "activity change, negative = inhibition": "-14.9% (inactive)"}, {"compound": "O=C(CSc1nnc(-c2cccnc2)o1)Nc1cccc(Cl)c1", "activity change, negative = inhibition": "2.64% (inactive)"}, {"compound": "Cc1ccc(-c2nsc(SCC(=O)Nc3ccc4c(c3)OCO4)n2)cc1", "activity change, negative = inhibition": "-19.4% (inactive)"}, {"compound": "COc1ccc(OCC(=O)Nc2ccc(-c3nc4cc(Cl)ccc4o3)cc2)cc1", "activity change, negative = inhibition": "-3.29% (inactive)"}, {"compound": "CCCCOc1ccccc1CC1C(=O)Nc2ccc(Br)cc21", "note": "(centres undefined)", "activity change, negative = inhibition": "-3.67% (inactive)"}, {"compound": "CN(C(=O)CSc1nnc(-c2ccccc2F)o1)C1CCCCC1", "activity change, negative = inhibition": "-17.4% (inactive)"}, {"compound": "COc1cc(Cl)c(C)cc1Nc1c2c(nc3ccccc13)CCC2", "activity change, negative = inhibition": "2.63% (inactive)"}, {"compound": "COc1ccc(NC(=O)CSc2nc(SC)ns2)c(OC)c1", "activity change, negative = inhibition": "-4.09% (inactive)"}, {"compound": "Cc1cccc(N2CCN(c3ncnc4onc(C)c34)CC2C)c1", "note": "(centres undefined)", "activity change, negative = inhibition": "-2.15% (inactive)"}, {"compound": "Nc1c(-c2nc(-c3ccncc3)no2)nnn1CC(=O)Nc1ccccc1", "activity change, negative = inhibition": "-2.75% (inactive)"}, {"compound": "Nc1c(-c2nc(-c3ccccc3Cl)no2)nnn1-c1ccccc1F", "activity change, negative = inhibition": "-14.3% (inactive)"}, {"compound": "COc1ccc(-c2nc(SCc3ccccc3)n(S(C)(=O)=O)n2)cc1", "activity change, negative = inhibition": "1.64% (inactive)"}, {"compound": "CS(=O)(=O)c1ncc(Cl)c(C(=O)N2CCN(c3cccc(Cl)c3)CC2)n1", "activity change, negative = inhibition": "-18.8% (inactive)"}, {"compound": "COc1ccc(OCC(=O)Nc2cc(-c3nc4ccccc4s3)ccc2C)cc1", "activity change, negative = inhibition": "-18.9% (inactive)"}]}]}
